Laboratory results as given in PubChem BioAssay (NCI).
The panel holds about 83,000 compounds, 20% with a hit somewhere; the sample as a whole holds those more often.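 Activity criterion: percent growth below 10, measured after cells in 96-well plates were exposed to a single compound concentration for 48 hours.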 Unmarked numbers belong to inactive results. Activity calls are given as the source filed them.

What follows are molecules tested on NCI-H226 lung (assay: NCI-60 one-dose screen, 48 h (100 = growth as untreated, 0 = no growth, -100 = all killed)). Details: 10 µM unless noted.

Going from `COc1ccccc1CNCCCN1C(=O)c2ccc3c4c(ccc(c24)C1=O)C(=O)N(CCCNCCCCNCCCCN)C3=O` to `Cc1nn(-c2ccc(Cl)cc2)c(=O)n1CCOc1ccccc1Cl`, the growth rises from 27% to 103%.

Compared with `Cc1cc(C)c(S(=O)(=O)N2CCN(c3cc4c(cc3F)c(=O)c(C(=O)O)cn4C3CC3)CC2)c(C)c1`, `CCCCNC(=O)NS(=O)(=O)c1ccc(N2N=C(c3ccc(C)cc3C)CC2c2ccc(OC)cc2)cc1` (stereo not drawn) is higher in growth: 71.8% for the first, 86.7% for the second.

Compared with `COc1ccc(C(=O)/C=C/c2cc(C(=O)c3cc(OC)c(OC)c(OC)c3)ccc2OC)cc1`, `COc1ccc(C(=O)c2cc(OC)c(OC)c(OC)c2)cc1/C=C/C(=O)c1ccc(OC)c(OC)c1` is lower in growth: 90.7% for the first, 55.6% for the second.

Compared with `NC(=O)NC(=O)/C=C/C(=O)OCCCl`, `O=C(CCl)NCCNc1nccc(Nc2ccc(S(=O)(=O)Nc3ccccn3)cc2)n1` is lower in growth: 98.2% for the first, 48% for the second.

First: COc1cc2nc(N3CCC[C@@H](NC4=CC(=O)c5ccccc5C4=O)C3)nc(N)c2cc1OC
Second: O=S(=O)(c1ccccc1)n1ccc(-c2ccc3c(c2)CCO3)n1
The growth of the first is higher: 113% for the first, 64.6% for the second.

First: O=C(CNc1ccc(Cl)cc1)Nc1ccc(-c2nc3ccccc3s2)cc1
Second: O=C(O)c1ccc(-n2c(=O)c3ccccc3c3ccccc3c2=O)cc1
The growth of the first is lower: 58.1% for the first, 99.8% for the second.

Going from `COc1cc(OC)c(C(=O)/C=C/c2ccc(C(F)(F)F)cc2)c(OC)c1` to `CC(C)(C)OC(=O)N[C@@H](Cc1ccccc1)C(=O)N(Cc1ccccc1)C1(C(=O)NCc2ccccc2)CCN(Cc2ccccc2)CC1`, the growth rises from 64.7% to 70%.

For `COc1ccc(/C=C2\CCCC3=C2NC(C)=NC3c2ccc(OC)c(OC)c2)cc1OC` (stereo not drawn), the growth was -22.4% (active).

Each molecule was assayed on NCI-H322M lung in the same assay as above. Details: 10 µM unless noted.

Compared with `C[C@]12CC[C@@H]3c4cc(O)c(O)cc4CC[C@H]3[C@@H]1CC[C@@H]2O`, `Cc1cc(C)c(S(=O)(=O)N2CCN(c3cc4c(cc3F)c(=O)c(C(=O)O)cn4C3CC3)CC2)c(C)c1` is higher in growth: 60.6% for the first, 74.7% for the second.

Going from `CCCOC(=O)C1(O)CCCC1` to `NC(=O)NC(=O)/C=C/C(=O)OCCCl`, the growth rises from 102% to 105%.

First: COC1=CC(c2ccc[nH]2)=N/C1=C\c1[nH]c(C)c(C(=O)CCCCC(=O)NCc2ccccc2)c1C
Second: CC(C)C[C@H](NC(=O)Cn1ccc(NCc2ccccc2)cc1=O)B(O)O
The growth of the first is lower: 77% for the first, 91.3% for the second.

Compared with `O=C(NNC(=S)Nc1ccccc1)c1ccccn1`, `O=C(CNc1ccc(Cl)cc1)Nc1ccc(-c2nc3ccccc3s2)cc1` is higher in growth: 23.3% for the first, 80.3% for the second.

First: COc1cc(NC(=O)CCl)ccc(=O)c1
Second: COc1cc(OC)c(C(=O)/C=C/c2ccc(C(F)(F)F)cc2)c(OC)c1
The growth of the first is higher: 86.4% for the first, 62% for the second.

Compared with `COc1ccc(S(=O)(=O)N2CCN(c3cc4c(cc3F)c(=O)c(C(=O)O)cn4C3CC3)CC2)c(OC)c1`, `COc1ccc(-c2cn[nH]c2-c2cc(OC)c3c(c2)OCCO3)cc1` is lower in growth: 91.6% for the first, 50.7% for the second.

Going from `COc1ccc(Cn2cc(COc3cc(/C=C/C(=O)c4cc(OC)c(OC)c(OC)c4)ccc3OC)nn2)cc1` to `COc1ccc(C(=O)/C=C/c2cc(C(=O)c3cc(OC)c(OC)c(OC)c3)ccc2OC)cc1`, the growth rises from 52.4% to 91.5%.

Going from `CC(C(=O)n1cc(-c2ccccc2)c(-c2ccccc2)c1)c1ccccc1` (stereo not drawn) to `CC(C)(C)OC(=O)N[C@@H](Cc1ccccc1)C(=O)N(Cc1ccccc1)C1(C(=O)NCc2ccccc2)CCN(Cc2ccccc2)CC1`, the growth falls from 110% to 64.3%.

Compared with `C=CCOc1cccc(/C=C/C(=O)c2sc(Nc3cccnc3)nc2C)c1`, `Cc1nc(Nc2cccnc2)sc1C(=O)/C=C/c1ccc(F)cc1` is lower in growth: 77.6% for the first, 47.9% for the second.

Compared with `CCC1CCc2nc3sc(C(=O)Nc4cccc(C)c4)c(N)c3cc2C1` (stereo not drawn), `Cc1cccc(NC(=O)c2sc3nc4c(cc3c2N)CCCC4)c1` is lower in growth: 94.8% for the first, 37.2% for the second.

First: CCNC(=O)C1CCCN1C(=O)C(CCCN=C(N)N)NC(=O)C(CC(C)C)NC(=O)C(CC(C)C)NC(=O)C(Cc1ccc(O)cc1)NC(=O)C(CO)NC(=O)C(Cc1c[nH]c2ccccc12)NC(=O)C(Cc1cnc[nH]1)NC(=O)C1CCC(=O)N1 (stereo not drawn)
Second: CC[C@]1(O)C[C@@H]2CN(Cc3c([nH]c4ccccc34)[C@@](C(=O)OC)(c3cc4c(cc3OC)N(C)[C@H]3[C@@](O)(C(=O)OC)[C@H](OC(C)=O)[C@]5(CC)[C@@H]6C[C@@H]6CN6CC[C@]43[C@@H]65)C2)C1
The growth of the first is higher: 119% for the first, 44.7% for the second.

First: COC(=O)c1cc(-c2cccs2)c(C#N)c(N)c1C#N
Second: CCCCNC(=O)NS(=O)(=O)c1ccc(N2N=C(c3ccc(C)cc3C)CC2c2ccc(OC)cc2)cc1 (stereo not drawn)
The growth of the first is higher: 99.8% for the first, 90.6% for the second.

First: CCOC(=O)[C@H](CSSc1ncnc2cc[nH]c12)NC(=O)[C@@H](C)c1ccc2cc(OC)ccc2c1
Second: COc1ccc(C2=CC(c3ccc(Oc4ccnc5cc(Cl)ccc45)c(OC)c3)c3c(nc(OC)[nH]c3=O)N2)cc1 (stereo not drawn)
The growth of the first is lower: 10.7% for the first, 72.9% for the second.

Compared with `O=S(=O)(c1ccccc1)n1ccc(-c2ccc3c(c2)CCO3)n1`, `O=C(O)c1ccc(-n2c(=O)c3ccccc3c3ccccc3c2=O)cc1` is higher in growth: 91.4% for the first, 108% for the second.

Compared with `COc1ccc(/C=C2\CCCC3=C2NC(C)=NC3c2ccc(OC)c(OC)c2)cc1OC` (stereo not drawn), `COc1ccc(C(=O)c2cc(OC)c(OC)c(OC)c2)cc1/C=C/C(=O)c1ccc(OC)c(OC)c1` is higher in growth: 47.4% for the first, 54.7% for the second.

First: O=C(CCl)NCCNc1nccc(Nc2ccc(S(=O)(=O)Nc3ccccn3)cc2)n1
Second: Cc1nn(-c2ccc(Cl)cc2)c(=O)n1CCOc1ccccc1Cl
The growth of the first is lower: 56.5% for the first, 111% for the second.

For `COc1cc(C(=O)OCCCCCCCCCCC[P+](c2ccccc2)(c2ccccc2)c2ccccc2)ccc1O`, the growth was 1.65% (active).
For `O=C(CCCn1c(=O)c2sc3ccccc3c2n2nnc(-c3ccccc3)c12)NCCc1cnc[nH]1`, the growth was -13.7% (active).
In the case of `CC[C@H](C)[C@H]1NC(=O)[C@@H](N[C@](C)(O)[C@@H](N)CC(C)C)[C@@H](C)OC(=O)[C@H](Cc2ccc(OC)cc2)N(C)C(=O)[C@@H]2CCCN2C(=O)[C@H](CC(C)C)NC(=O)[C@@H](C)C(=O)[C@H](C(C)C)OC(=O)C[C@@H]1O`, the growth is reported as -22.4% (active).
In the case of `O=C1N=C(c2c(-c3[nH]c(=O)c4ccc(Br)cc4c3O)c(O)c3ccccc3c2O)C(=O)c2cc(Br)ccc21`, the growth is reported as -3.29% (active).
`COc1ccccc1CNCCCN1C(=O)c2ccc3c4c(ccc(c24)C1=O)C(=O)N(CCCNCCCCNCCCCN)C3=O` was tested, and the growth was -21.5% (active).
`COc1cc2nc(N3CCC[C@@H](NC4=CC(=O)c5ccccc5C4=O)C3)nc(N)c2cc1OC` was tested, and the growth was -65.3% (active).
